Measurements reported in PubChem BioAssay AID686979 (National Center for Advancing Translational Sciences (NCATS), 2013).
In all, about 420,000 compounds went through this assay and about 50,000 (12%) were called active. Another 26% or so got no clear call; they are omitted. This excerpt belongs to a sample that is enriched for actives. A number with no mark means an inactive call. Calls come from the whole dose curve; as a rule, active = well fitted inhibition curve with a large enough effect; inconclusive = small, poorly fitted or top-dose-only effect; inactive = flat fitted curve, though single readings scatter. *1 amine or outer side, *2 acyl side, *3 side chain or, on linkers, in order; H or OH if unused. Where a SMILES comes first, the peptide text is derived from it. Bridges are numbered along the chain shown (N, C = ends). [ ]: non-standard residue; d: D form. The star is where a group is joined. X12 = NC1=N[C@@H]([C@H](N[*:1])C(=O)[*:2])C[C@H](O)N1; ΔAla(Z-3-ureido) = NC(=O)N/C=C(\N)C(=O)O; β3hOrn = NCCC[C@H](N)CC(=O)*; Dap = NC[C@H](N)C(=O)O

Assay: qHTS for Inhibitors of human tyrosyl-DNA phosphodiesterase 1 (TDP1): qHTS in cells in presence of CPT; note: nearly all actives have a fitted effect of over 55% in size
Details: chicken DT40 Tdp1-/-;hTDP1 cells + 20 nM CPT, ATP luminescence, 48 h; series mostly up to 46.2 µM; activity change, negative = growth inhibition: at the top concentration
Outline: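 Chicken DT40 Tdp1-/- cells complemented with human TDP1, 400 cells/well, exposed to compounds plus 20 nM camptothecin for at least 48 h at 37 C; viability read as ATP content by CellTiter-Glo luminescence.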
% is set by controls: 0 for no effect and ±100 for the full control effect; potency is the fitted concentration of half-maximal effect.

| Structure (SMILES) | activity change, negative = growth inhibition [%] | Potency |
| --- | --- | --- |
| CCc1nnc(SCc2cccc(F)c2)nc1CC | -1.89 |  |
| CSc1ccc(CCNC(=O)CS(=O)(=O)Cc2nc(-c3ccccc3F)oc2C)cc1 | -0.97 |  |
| CC(C)C1Cc2[nH][nH]c(=O)c2C(c2ccc(Cl)cc2)O1 (stereo not drawn) | -11.6 |  |
| CCOCCn1ccc2c(OCC(=O)NCc3ccc(C)cc3)cccc2c1=O | -21.4 |  |
| CCOC(=O)CSc1nc2c(sc(=S)n2CCc2ccccc2)c(=O)n1Cc1ccco1 |  | 20.6 µM (active) |
| COc1ccccc1NC1=NC(c2ccc(Cl)cc2)N=C(N)N1 (stereo not drawn) |  | 5.17 µM (active) |
| COc1ccc(/C=C(\NC(=O)c2ccc(OC)c(OC)c2)C(=O)NCCc2c[nH]c3ccccc23)cc1 | -1.48 |  |
| COc1ccc(NC(=O)C2(C)Cc3c(-c4ccc(C(N)=O)cc4)ccnc3O2)cc1 (stereo not drawn) | -10 |  |
| CC1(c2ccc(Cl)cc2Cl)NC(=O)N(CC(=O)Nc2cccnc2Cl)C1=O (stereo not drawn) | -12 |  |
| CC1CCN(CCCn2c(SCC(=O)NC3CCCC3)nc3ccccc3c2=O)CC1 | 8.67 |  |
| Cc1cc(=O)n2nc(N3CCCC(C(=O)NCc4ccc(Cl)cc4)C3)sc2n1 (stereo not drawn) | -8.25 |  |
| CCN(CC)CC(=O)c1c[nH]c2ccc(OC)cc12 | 5.15 |  |
| COC(=O)c1c(NC(=O)C(=O)N2CCCCC2)sc2c1CC(C)(C)OC2 | -21.8 |  |
| CCC(O)CNc1nc(-n2nc(C)cc2C)nc2sc3c(c12)CC(C)(C)OC3 (stereo not drawn) |  | 11.6 µM (active) |
| O=C(NC1CCCCC1)n1c(=O)oc2cc(S(=O)(=O)N3CCCCC3)ccc21 | -26.8 |  |
| COc1ccc(N2CCN(C(=O)C3CCN(C(=O)c4ccccc4Cl)CC3)CC2)cc1 | -14.8 |  |
| Cc1ccc(S(=O)(=O)N(Cc2ccccc2)c2ccccn2)cc1[N+](=O)[O-] | 6.32 |  |
| C[C@H]1CCC(=O)N([C@H](CSc2ccccc2)Cc2ccccc2)CC1 | -13.2 |  |
| CCCN(CCC)C(=S)Nc1cc(C(=O)OC)ccc1C(=O)OC |  | 18.4 µM (active) |
| COc1cccc(CSc2nc3nc(C)cc(C)n3n2)c1 | -4.29 |  |
| COc1cccc(C(=O)N2CCC(n3nccc3NC(=O)C3CCOC3)CC2)c1 (stereo not drawn) | 5.06 |  |
| COCCNc1nnc(SCC(=O)NNC(=O)c2ccco2)s1 | -0.281 |  |
| Cc1nn(Cc2ccc(F)cc2)c(C)c1NC(=O)c1cccnc1Cl | 5.99 |  |
| C[C@H]1CN([C@@H](C)CO)C(=O)CCCn2nncc2CO[C@@H]1CN(C)S(=O)(=O)c1cccc(C#N)c1 | 23 |  |
| Cc1cc(C(=O)Cn2cnc3cc([N+](=O)[O-])ccc3c2=O)c(C)n1CC1CCCO1 (stereo not drawn) |  | 14.6 µM (active) |
| COCCNC(=O)c1cc(-c2cccc(Cl)c2)on1 | 4.91 |  |

| Structure (SMILES) | activity change, negative = growth inhibition [%] | Potency |
| --- | --- | --- |
| O=C(CSc1nc2ccccc2c(=O)n1Cc1ccc(F)cc1)NCC1CCCO1 (stereo not drawn) | -24.9 |  |
| O=C(O)CCCCOn1ccnc1 | -1.16 |  |
| Cc1ccc(N=Nc2c(C)[nH]n(-c3ccccc3)c2=O)cc1 | -17.8 |  |
| NCCC[C@H](N)CC(=O)N[C@H]1CNC(=O)[C@H]([C@H]2C[C@H](O)NC(N)=N2)NC(=O)/C(=C/NC(N)=O)NC(=O)[C@H](CO)NC(=O)[C@H](CO)NC1=O (β3hOrn-[Dap]SS[ΔAla(Z-3-ureido)][X12]; lactam 1-C) | -9.6 |  |
| CSc1nc2c(c(=O)[nH]1)C(c1cccc(Cl)c1Cl)CC(=O)N2 (stereo not drawn) | 5.31 |  |
| O=C(CCNC(=O)Cn1ccc2ccccc2c1=O)NCCC1=CCCCC1 | 2.96 |  |
| Cn1c(CCN2CCN(c3ccccn3)CC2)nc2cc(NS(=O)(=O)c3ccc(F)cc3)ccc21 |  | 16.4 µM (active) |
| CCOC(=O)Cn1c(-c2cccnc2Cl)nc2ccccc21 | 0.835 |  |
| COC(=O)c1cc(OCC(=O)NC2CCCc3ccccc32)cc(C(=O)OC)c1 (stereo not drawn) | 2.26 |  |
| COc1ccc(C(=O)NNC(=S)NC(=O)c2ccccc2)cc1 |  | 9.2 µM (active) |
| COc1ccc(CNC(=O)CCn2cccc2)cc1 | -2.52 |  |
| Nc1nc(COC(=O)CCC(=O)c2ccc(Cl)cc2)nc(Nc2ccccc2)n1 | -24.3 |  |
| O=c1[nH]c2ccccc2s1 | -3.32 |  |
| CSc1ccccc1NC(=O)C(C)N1C(=O)c2ccccc2S1(=O)=O (stereo not drawn) | 17 |  |
| Cc1cn(COC/C=C/c2ccccc2)c(=O)[nH]c1=O | -9.62 |  |
| NC(=O)Cc1nc2scc(-c3ccc(Cl)cc3)c2c(=O)[nH]1 | -7.61 |  |
| COc1ccc(S(=O)(=O)Nc2cc(C)on2)cc1NC(C)=O | 22.5 |  |
| CCCCCCCCC(=O)NCCOc1ccccc1 | -3.08 |  |
| Cc1nc2scc(-c3cccs3)c2c(=O)n1N | 0.389 |  |
| O=C(CCN1C(=O)C2C3CCC(C3)C2C1=O)Nc1ccc(Cl)cc1Cl (stereo not drawn) | 1.93 |  |
| CCC(NC(=O)c1cc(COc2ccc(F)c(F)c2)on1)c1ccncc1 (stereo not drawn) |  | 20.6 µM (active) |
| Cc1cccc(N=Nc2c(O)[nH]c3ccc(F)cc23)c1 | -19.6 |  |
| CCCOC(=O)c1[nH]c2c(c1C)C(=O)CC(c1cccs1)C2 (stereo not drawn) |  | 0.58 µM (active) |
| CC(=O)Nc1cnc(-c2ccc(O)cc2C)cn1 |  | 9.2 µM (active) |
| CC(=O)Nc1cccc(NC(=O)CSc2nccn2Cc2ccc(F)cc2)c1 | -29 |  |
| CCOc1cc(-c2cc(-c3ccc(NC(C)=O)cc3)nc(N)c2C#N)ccc1O |  | 18.4 µM (active) |

| Structure (SMILES) | activity change, negative = growth inhibition [%] | Potency |
| --- | --- | --- |
| CCN1/C(=C/c2ccc3ccc(C)cc3[n+]2CC)Sc2ccccc21 |  | 2.06 µM (active) |
| O=C(CN1CCN(c2ccc(F)cc2)CC1)Nc1ccccc1 | -6.14 |  |
| Nc1cc(=O)nc(SCc2ccccc2)n1Cc1ccco1 | 26.4 |  |
| Cc1ccccc1OCC(=O)Nc1ccc(S(=O)(=O)N2CCOCC2)cc1 | -15.5 |  |
| Cc1cnc(NC(=O)CSc2c(Cl)cccc2Cl)s1 |  | 14.6 µM (active) |
| COc1cccc(C(=O)NC2=NC(c3ccc(N(C)C)cc3)CC(=O)N2)c1 (stereo not drawn) | -17.6 |  |
| O=C(NCCCn1ccnc1)c1cc(Br)c(Br)s1 | 4.77 |  |
| Cc1cccnc1NC(=O)Cn1c(=O)oc2ccccc21 | -1.84 |  |
| COc1ccc(Cc2nc3ccc(C(=O)NCc4ccccc4C)cc3o2)cc1 |  | 20.6 µM (active) |
| O=C(NC1CCCCC1)c1cc([N+](=O)[O-])ccc1N1CCOCC1 | -4.33 |  |
| O=C(NC1CCCC1)C(c1ccc(Cl)cc1)N(C(=O)c1csnn1)C1CC1 (stereo not drawn) | -9.79 |  |
| Cc1cc(C)c(S(=O)(=O)N(C)CC(=O)NCC2CCCO2)c(C)c1 (stereo not drawn) | -8.5 |  |
| CCN1CCN(CC(=O)c2cc(OC)c(OC)c(OC)c2)CC1 | -1.2 |  |
| CCOc1ccc(CN2CCN(Cc3ccc4cc(F)ccc4n3)CC2CCO)cc1 (stereo not drawn) | -4.39 |  |
| O=C(COC(=O)Cn1[nH]c(=O)c2ccccc2c1=O)Nc1c(Cl)cccc1C(F)(F)F | -6.62 |  |
| CC(=O)CCC(=O)c1ccc2ccccc2c1 | 5.57 |  |
| CCN(c1ccccc1)S(=O)(=O)c1cc2c(cc1C)n(C)c(=O)c(=O)n2C | 11.4 |  |
| COc1cc(/C=N\NC(=O)C2C(=O)NCC2c2ccccc2)cc(OC)c1O (stereo not drawn) | 9.54 |  |
| COc1ccc(Cl)cc1NC(=O)c1sc2nc3c(cc2c1N)CN(C)CC3 |  | 23.1 µM (active) |
| CCCN(Cc1cc2cccc(C)c2[nH]c1=O)S(C)(=O)=O | -2.17 |  |
| c1ccc(-c2nc(NCc3ccco3)c3ccccc3n2)cc1 |  | 16.4 µM (active) |
| CCOC(=O)c1ccc(-n2c(C)nc3c(cnn3-c3ccccc3C)c2=O)cc1 | -14.8 |  |
| Cc1ccc(N2C(=O)C(Cc3ccccc3)NC2=S)cc1 (stereo not drawn) | -29.4 |  |
| CCCCN1C(=O)C(CC(=O)NC(c2ccccc2)c2ccccc2)CC(C(=O)N2CCOCC2)=C1C (stereo not drawn) | -7.93 |  |
| COc1ccc(-c2cc(C)nc3nc(N)nn23)cc1 | -13.2 |  |
| CC(=O)Nc1ccc(NC(=O)CSc2nnnn2C2CCCCC2)cc1 | -18.3 |  |

| Structure (SMILES) | activity change, negative = growth inhibition [%] | Potency |
| --- | --- | --- |
| O=S(=O)(N1CCOCC1)N1CCN(c2ccccc2F)CC1 | -7.59 |  |
| CC(C)CN(C(=O)Cn1c(=O)cnc2ccccc21)C1CCS(=O)(=O)C1 (stereo not drawn) | 0.278 |  |
| CCCCCCCCCCOC(=O)Cn1c(COc2cccc(OC)c2)[n+](C)c2ccccc21 |  | 2.31 µM (active) |
| Cc1ccccc1OCC(O)CN1CCN(c2ccccn2)CC1 (stereo not drawn) | 2.2 |  |
| O=C(Nc1ccccc1Cl)N1CCC(CN2CCCC2)CC1 | -3.55 |  |
| COc1ccc(N2CCN(CCNC(=O)Nc3cc(Cl)ccc3Cl)CC2)cc1 | -7.44 |  |
| CCc1ccc([C@@H]2CC(=O)[C@@H]3CN(S(=O)(=O)c4ccc(C)cc4)[C@H](c4ccc(Cl)cc4)C[C@@H]3N2S(=O)(=O)c2ccc(C)cc2)cc1 | -4.59 |  |
| C#CCCOC(=O)N1C2=NC(C(=O)OC)=C(C(=O)OC)[C@@H]3N(C)c4ccc(OC)cc4[C@]23C[C@H]1C(=O)OC | -29.4 |  |
| CCOc1ncccc1C(=O)OCC(=O)N1c2ccccc2CC1C (stereo not drawn) | -21.5 |  |
| CC1(C(=O)O)CCCN(C(=O)/C=C/c2ccccc2)C1 (stereo not drawn) | 6.06 |  |
| O=C(COc1ccc(-n2cnnn2)cc1)Nc1ccccc1Cl | -7.88 |  |
| Cc1cc(NC(=O)CCS(=O)(=O)c2ccc(F)cc2)no1 | -0.0242 |  |
| Cc1ccc2nc(N(CCN(C)C)C(=O)C3=COCCO3)sc2c1 | -3.83 |  |
| CC[C@H](C)[C@@H](C(=O)N1CCNCC1)n1cc([C@@H](N)Cc2ccc(O)cc2)nn1 | -15 |  |
| Cc1c(C(C)CCCO)oc(=O)c2c1Oc1c(C)c(C(C)C[C@@H](C)O)oc(=O)c1C2 (stereo partly drawn) | 4.27 |  |
| CC(Oc1ccc2ccccc2c1)C(=O)NNC(=S)NC(=O)c1ccco1 (stereo not drawn) |  | 23.1 µM (active) |
| NC(=O)Nc1ccc(C(=O)OCC(=O)NC2CCCc3ccccc32)cc1 (stereo not drawn) | 0.0893 |  |
| CN1CCN(c2ccncc2S(=O)(=O)N2CCCC2)CC1 | 9.33 |  |
| O=C(NCc1cccs1)C1CCN(S(=O)(=O)c2ccc(Cl)cc2)CC1 | 1.59 |  |
| Oc1ccccc1C=NC1CCCCC1N=Cc1ccccc1O (stereo not drawn) | -9.12 |  |
| Cc1ccc(C)c(S(=O)(=O)Nc2cccc(-n3cnnn3)c2)c1 | -20.1 |  |
| CC(C)(C)c1ccc(C(=O)Nc2ccc3c(c2)CCCN3C(=O)c2cccs2)cc1 |  | 5.8 µM (active) |
| O=C1c2ccccc2C(Nc2ccc3c(c2)OCCO3)N1Cc1ccco1 (stereo not drawn) |  | 20.6 µM (active) |
| COc1ccc(NC(=O)Cn2cc(C(=O)c3ccncc3)c(=O)c3cc(C)ccc32)cc1Cl | 5.62 |  |
| COc1ccccc1C(=O)OCc1cc(=O)n2nc(-c3cccs3)sc2n1 | -2.98 |  |
